Laboratory results published in paper PMC7862700, “An all-to-all approach to the identification of sequence-specific readers for epigenetic DNA modifications on cytosine”.

What was measured:
Test in all cases: DAPPL (digital affinity profiling via proximity ligation, sequencing); 10 mM Tris-HCl pH 7.5, 50 mM NaCl, 1 mM DTT, 4% glycerol, room temperature, 30 min; GST-TFs on glutathione beads, 16-mer random dsDNA library, 0.1% formaldehyde crosslink after washing; high values mean tight binding
FLI1 = target: T1, FLI1 (Homo sapiens, UniProt Q01543 1-452); conditions: protein: recombinant; tags: N-terminal GST; dsDNA, one strand shown
T1 sequence: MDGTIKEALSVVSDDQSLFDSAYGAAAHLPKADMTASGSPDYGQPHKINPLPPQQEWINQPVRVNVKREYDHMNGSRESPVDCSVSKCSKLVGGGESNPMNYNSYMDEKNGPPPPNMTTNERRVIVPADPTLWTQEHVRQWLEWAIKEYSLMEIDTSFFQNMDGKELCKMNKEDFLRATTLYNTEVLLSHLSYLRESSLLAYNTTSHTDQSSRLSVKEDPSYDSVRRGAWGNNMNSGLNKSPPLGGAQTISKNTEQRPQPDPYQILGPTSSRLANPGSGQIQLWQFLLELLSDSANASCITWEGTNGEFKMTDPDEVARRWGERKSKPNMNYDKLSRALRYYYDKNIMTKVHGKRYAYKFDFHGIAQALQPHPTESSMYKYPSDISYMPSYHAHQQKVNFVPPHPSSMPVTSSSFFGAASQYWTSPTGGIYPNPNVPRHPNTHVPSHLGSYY
Method in brief: (§1)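 A tag-only sample was pooled with DNA-barcoded human transcription factors that had been expressed in yeast as GST fusions and captured on glutathione beads. The pools were incubated for 30 min at room temperature with 200 nmole of a random double-stranded 16-mer DNA library in Tris/NaCl/DTT/glycerol buffer, then washed, crosslinked with 0.1% formaldehyde, proximity-ligated (BsaI/T4 ligase, 1 h, 37 °C), PCR-amplified and sequenced on an Illumina NextSeq500. Binding signal is each hexamer's read frequency for a factor divided by its frequency for the tag-only sample.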

ELK1 = target: T2, ELK1 (Homo sapiens, UniProt P19419 1-428); conditions: protein: recombinant; tags: N-terminal GST; dsDNA, one strand shown
T2 sequence: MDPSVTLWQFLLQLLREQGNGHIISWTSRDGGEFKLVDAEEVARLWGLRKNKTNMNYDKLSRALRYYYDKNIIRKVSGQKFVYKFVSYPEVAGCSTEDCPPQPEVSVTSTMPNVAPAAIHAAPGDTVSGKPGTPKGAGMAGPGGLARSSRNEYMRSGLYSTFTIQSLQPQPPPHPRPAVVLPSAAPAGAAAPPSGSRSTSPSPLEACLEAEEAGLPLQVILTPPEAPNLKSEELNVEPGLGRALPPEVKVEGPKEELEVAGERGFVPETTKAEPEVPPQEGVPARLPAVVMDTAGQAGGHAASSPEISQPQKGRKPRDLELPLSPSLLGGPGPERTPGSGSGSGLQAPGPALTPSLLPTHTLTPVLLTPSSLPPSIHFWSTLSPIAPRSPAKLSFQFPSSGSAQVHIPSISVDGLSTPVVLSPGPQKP
Method in brief: as §1

GABPA = target: T3, GABPA (Homo sapiens, UniProt Q06546 1-454); conditions: protein: recombinant; tags: N-terminal GST; dsDNA, one strand shown
T3 sequence: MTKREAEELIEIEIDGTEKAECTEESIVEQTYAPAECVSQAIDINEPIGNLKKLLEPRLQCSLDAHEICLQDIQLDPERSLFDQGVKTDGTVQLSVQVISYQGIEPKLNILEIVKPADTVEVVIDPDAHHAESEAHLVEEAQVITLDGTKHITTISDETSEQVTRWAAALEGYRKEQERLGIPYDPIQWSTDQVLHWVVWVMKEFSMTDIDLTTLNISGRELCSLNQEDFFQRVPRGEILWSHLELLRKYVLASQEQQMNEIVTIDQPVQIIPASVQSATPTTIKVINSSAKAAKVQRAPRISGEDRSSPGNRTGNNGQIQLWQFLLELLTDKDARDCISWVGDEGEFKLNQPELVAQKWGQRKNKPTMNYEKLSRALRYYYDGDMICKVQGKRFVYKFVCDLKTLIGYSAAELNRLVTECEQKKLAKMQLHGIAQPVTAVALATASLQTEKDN
Method in brief: as §1

ERG = target: T4, ERG (Homo sapiens, UniProt P11308 1-479); conditions: protein: recombinant; tags: N-terminal GST; dsDNA, one strand shown
T4 sequence: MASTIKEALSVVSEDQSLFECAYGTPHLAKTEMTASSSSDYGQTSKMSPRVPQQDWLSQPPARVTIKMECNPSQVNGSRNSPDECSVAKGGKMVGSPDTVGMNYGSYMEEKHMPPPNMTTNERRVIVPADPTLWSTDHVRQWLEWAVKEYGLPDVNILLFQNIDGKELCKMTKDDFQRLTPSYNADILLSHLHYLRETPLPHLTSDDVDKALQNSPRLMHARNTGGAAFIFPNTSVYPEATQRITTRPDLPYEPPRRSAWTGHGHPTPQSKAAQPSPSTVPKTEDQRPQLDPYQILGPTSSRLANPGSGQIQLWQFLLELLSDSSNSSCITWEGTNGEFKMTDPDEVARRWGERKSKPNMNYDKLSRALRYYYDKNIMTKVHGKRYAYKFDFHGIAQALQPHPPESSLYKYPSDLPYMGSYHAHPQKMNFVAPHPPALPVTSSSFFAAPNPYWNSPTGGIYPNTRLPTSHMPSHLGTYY
Method in brief: as §1

ELF1 = ELF1 (Homo sapiens, UniProt P32519 1-619); conditions: protein: recombinant; tags: N-terminal GST; dsDNA, one strand shown
Method in brief: as §1

EHF = target: T5, EHF (Homo sapiens, UniProt Q9NZC4 1-300); conditions: protein: recombinant; tags: N-terminal GST; dsDNA, one strand shown
T5 sequence: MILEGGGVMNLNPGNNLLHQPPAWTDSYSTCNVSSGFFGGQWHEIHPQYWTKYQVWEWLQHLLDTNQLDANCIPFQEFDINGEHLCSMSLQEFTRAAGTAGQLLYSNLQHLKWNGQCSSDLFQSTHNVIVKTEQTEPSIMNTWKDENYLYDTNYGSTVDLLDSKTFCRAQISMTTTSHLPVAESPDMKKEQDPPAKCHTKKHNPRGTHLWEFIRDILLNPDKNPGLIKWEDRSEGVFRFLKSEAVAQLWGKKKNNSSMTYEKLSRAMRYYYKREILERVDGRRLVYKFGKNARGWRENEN
Method in brief: as §1

SPI1 = SPI1 (Homo sapiens, UniProt P17947 1-270); conditions: protein: recombinant; tags: N-terminal GST; dsDNA, one strand shown
Method in brief: as §1

SPIB = SPIB (Homo sapiens, UniProt Q01892 1-262); conditions: protein: recombinant; tags: N-terminal GST; dsDNA, one strand shown
Method in brief: as §1

ELK3 = target: T6, ELK3 (Homo sapiens, UniProt P41970 1-407); conditions: protein: recombinant; tags: N-terminal GST; dsDNA, one strand shown
T6 sequence: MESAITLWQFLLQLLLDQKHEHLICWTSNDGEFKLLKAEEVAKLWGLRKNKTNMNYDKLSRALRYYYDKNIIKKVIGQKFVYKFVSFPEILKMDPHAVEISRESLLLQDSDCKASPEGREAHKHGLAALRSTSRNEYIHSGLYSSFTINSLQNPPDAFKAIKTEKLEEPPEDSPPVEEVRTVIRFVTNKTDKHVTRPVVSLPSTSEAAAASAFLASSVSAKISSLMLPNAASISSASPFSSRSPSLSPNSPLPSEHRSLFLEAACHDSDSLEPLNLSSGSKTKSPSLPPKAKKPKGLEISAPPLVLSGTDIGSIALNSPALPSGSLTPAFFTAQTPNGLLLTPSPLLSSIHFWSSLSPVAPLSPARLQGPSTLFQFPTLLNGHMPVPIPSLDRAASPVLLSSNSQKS
Method in brief: as §1

FEV = target: T7, FEV (Homo sapiens, UniProt Q99581 1-238); conditions: protein: recombinant; tags: N-terminal GST; dsDNA, one strand shown
T7 sequence: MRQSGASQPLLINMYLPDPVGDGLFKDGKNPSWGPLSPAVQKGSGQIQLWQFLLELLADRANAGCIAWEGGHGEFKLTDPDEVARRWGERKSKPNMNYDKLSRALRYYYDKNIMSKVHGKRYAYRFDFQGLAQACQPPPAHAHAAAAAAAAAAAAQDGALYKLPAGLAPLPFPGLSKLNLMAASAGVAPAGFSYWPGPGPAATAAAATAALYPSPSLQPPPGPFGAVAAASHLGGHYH
Method in brief: as §1

ETV5 = ETV5 (Homo sapiens, UniProt P41161 1-510); conditions: protein: recombinant; tags: N-terminal GST; dsDNA, one strand shown
Method in brief: as §1

HSF1 = HSF1 (Homo sapiens, UniProt Q00613 1-529); conditions: protein: recombinant; tags: N-terminal GST; chain copies: 3; dsDNA, one strand shown
Method in brief: as §1

SPIC = target: T8, SPIC (Homo sapiens, UniProt Q8N5J4 1-248); conditions: protein: recombinant; tags: N-terminal GST; dsDNA, one strand shown
T8 sequence: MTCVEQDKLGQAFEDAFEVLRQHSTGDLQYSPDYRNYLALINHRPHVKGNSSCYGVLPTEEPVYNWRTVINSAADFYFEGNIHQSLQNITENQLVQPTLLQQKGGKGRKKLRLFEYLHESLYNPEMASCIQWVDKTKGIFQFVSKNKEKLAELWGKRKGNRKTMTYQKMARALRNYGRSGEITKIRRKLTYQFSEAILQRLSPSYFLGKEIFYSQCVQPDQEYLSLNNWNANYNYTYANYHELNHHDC
Method in brief: as §1

ELF4 = ELF4 (Homo sapiens, UniProt Q99607 1-663); conditions: protein: recombinant; tags: N-terminal GST; dsDNA, one strand shown
Method in brief: as §1

ELK4 = target: T9, ELK4 (Homo sapiens, UniProt P28324-2 1-405); conditions: protein: recombinant; tags: N-terminal GST; dsDNA, one strand shown
T9 sequence: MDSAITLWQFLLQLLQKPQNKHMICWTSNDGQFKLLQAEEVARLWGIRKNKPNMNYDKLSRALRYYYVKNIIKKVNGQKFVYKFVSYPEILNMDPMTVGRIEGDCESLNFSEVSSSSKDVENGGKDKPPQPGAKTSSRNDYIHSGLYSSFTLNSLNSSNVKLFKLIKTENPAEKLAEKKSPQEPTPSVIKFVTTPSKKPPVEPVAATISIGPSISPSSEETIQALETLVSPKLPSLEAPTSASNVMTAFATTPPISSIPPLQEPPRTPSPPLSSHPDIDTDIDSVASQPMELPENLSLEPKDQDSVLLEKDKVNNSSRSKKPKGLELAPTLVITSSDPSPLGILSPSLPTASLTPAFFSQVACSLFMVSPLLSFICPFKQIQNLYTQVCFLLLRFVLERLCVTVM
Method in brief: as §1

ETV2 = target: T10, ETV2 (Homo sapiens, UniProt O00321 1-342); conditions: protein: recombinant; tags: N-terminal GST; dsDNA, one strand shown
T10 sequence: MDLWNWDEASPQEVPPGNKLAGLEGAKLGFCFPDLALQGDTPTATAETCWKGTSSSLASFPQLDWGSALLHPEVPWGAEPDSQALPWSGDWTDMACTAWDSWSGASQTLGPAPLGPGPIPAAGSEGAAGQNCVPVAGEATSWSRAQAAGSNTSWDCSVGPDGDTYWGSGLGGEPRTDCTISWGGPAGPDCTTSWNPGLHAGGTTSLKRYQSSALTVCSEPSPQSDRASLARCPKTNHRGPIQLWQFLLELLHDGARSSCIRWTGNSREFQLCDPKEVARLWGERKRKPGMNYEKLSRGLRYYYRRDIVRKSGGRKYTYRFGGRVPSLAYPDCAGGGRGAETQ
Method in brief: as §1

ELF3 = target: T11, ELF3 (Homo sapiens, UniProt P78545 1-371); conditions: protein: recombinant; tags: N-terminal GST; dsDNA, one strand shown
T11 sequence: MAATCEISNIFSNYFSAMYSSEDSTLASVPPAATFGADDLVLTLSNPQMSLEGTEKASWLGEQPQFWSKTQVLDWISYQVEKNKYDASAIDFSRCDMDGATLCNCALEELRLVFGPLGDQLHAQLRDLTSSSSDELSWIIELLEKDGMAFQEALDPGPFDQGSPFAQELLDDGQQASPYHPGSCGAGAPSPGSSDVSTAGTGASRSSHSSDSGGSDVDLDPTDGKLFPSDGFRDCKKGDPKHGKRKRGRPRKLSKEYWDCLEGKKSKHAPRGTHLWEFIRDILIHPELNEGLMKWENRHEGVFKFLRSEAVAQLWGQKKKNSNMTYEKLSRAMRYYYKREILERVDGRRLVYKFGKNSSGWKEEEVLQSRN
Method in brief: as §1

CRX = CRX (Homo sapiens, UniProt O43186 1-299); conditions: protein: recombinant; tags: N-terminal GST; dsDNA, one strand shown
Method in brief: as §1

ETV1 = ETV1 (Homo sapiens, UniProt P50549 1-477); conditions: protein: recombinant; tags: N-terminal GST; dsDNA, one strand shown
Method in brief: as §1

Sequence of SPIB (Q01892 whole entry): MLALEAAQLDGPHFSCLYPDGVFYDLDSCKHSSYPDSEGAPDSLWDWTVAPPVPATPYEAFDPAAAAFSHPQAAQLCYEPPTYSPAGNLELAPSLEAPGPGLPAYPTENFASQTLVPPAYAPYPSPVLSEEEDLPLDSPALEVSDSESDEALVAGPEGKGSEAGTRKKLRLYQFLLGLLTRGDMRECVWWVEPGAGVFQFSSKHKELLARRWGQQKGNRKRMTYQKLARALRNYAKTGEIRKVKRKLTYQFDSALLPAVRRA
Sequence of ELF4 (Q99607 whole entry): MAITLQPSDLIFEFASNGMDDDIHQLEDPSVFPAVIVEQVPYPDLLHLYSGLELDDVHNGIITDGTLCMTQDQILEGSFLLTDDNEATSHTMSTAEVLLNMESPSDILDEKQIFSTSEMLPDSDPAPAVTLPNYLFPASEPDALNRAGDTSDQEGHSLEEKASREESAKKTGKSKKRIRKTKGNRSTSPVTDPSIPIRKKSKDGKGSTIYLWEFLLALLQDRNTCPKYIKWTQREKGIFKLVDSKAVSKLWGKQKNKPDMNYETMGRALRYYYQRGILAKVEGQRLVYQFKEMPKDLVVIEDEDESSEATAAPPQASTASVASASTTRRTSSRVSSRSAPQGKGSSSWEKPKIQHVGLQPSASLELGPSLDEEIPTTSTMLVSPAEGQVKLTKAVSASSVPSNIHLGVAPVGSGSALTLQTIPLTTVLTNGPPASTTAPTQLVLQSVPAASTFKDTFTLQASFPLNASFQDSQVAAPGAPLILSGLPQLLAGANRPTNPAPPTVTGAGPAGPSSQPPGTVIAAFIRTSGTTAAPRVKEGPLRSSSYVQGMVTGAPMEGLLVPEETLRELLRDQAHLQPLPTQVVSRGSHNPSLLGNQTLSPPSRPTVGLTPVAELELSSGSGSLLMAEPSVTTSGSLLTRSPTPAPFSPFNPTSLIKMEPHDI
Sequence of ETV5 (P41161 whole entry): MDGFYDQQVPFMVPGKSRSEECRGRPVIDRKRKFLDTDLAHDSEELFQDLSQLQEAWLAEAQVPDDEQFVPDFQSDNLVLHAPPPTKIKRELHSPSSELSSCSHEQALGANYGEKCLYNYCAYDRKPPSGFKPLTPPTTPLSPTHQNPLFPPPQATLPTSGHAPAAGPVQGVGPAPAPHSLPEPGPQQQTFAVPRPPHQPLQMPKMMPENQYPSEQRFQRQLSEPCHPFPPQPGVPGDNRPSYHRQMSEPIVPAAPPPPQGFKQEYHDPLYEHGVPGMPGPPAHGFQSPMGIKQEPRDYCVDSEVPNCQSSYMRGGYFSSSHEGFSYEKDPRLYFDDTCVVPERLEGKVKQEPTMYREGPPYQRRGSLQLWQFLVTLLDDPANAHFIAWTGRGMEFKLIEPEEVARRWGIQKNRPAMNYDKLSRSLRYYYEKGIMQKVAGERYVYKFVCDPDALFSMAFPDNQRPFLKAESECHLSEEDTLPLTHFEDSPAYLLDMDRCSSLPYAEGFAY
Sequence of ETV1 (P50549 whole entry): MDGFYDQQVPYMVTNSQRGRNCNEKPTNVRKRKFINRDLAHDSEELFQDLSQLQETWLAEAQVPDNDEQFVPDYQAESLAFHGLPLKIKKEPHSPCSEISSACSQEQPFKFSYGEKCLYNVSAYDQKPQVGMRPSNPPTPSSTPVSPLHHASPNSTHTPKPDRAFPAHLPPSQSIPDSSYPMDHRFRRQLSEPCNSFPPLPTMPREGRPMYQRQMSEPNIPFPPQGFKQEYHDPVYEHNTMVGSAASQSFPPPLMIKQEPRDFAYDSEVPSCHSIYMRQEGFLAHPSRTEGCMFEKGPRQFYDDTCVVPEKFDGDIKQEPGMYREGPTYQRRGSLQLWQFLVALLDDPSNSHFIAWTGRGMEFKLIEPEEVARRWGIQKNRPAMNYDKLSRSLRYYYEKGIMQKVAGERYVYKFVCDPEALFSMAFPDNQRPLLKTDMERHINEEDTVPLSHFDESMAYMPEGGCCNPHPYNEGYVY
Sequence of CRX (O43186 whole entry): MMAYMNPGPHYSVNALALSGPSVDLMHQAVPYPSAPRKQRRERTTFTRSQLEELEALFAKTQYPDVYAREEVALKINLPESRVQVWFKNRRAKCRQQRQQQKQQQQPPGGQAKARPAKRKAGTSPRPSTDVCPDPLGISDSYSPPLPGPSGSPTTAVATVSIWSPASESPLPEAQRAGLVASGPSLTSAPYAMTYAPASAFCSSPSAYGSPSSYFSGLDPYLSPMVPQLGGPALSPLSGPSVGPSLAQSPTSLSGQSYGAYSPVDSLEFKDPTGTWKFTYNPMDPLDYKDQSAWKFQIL
Sequence of HSF1 (Q00613 whole entry): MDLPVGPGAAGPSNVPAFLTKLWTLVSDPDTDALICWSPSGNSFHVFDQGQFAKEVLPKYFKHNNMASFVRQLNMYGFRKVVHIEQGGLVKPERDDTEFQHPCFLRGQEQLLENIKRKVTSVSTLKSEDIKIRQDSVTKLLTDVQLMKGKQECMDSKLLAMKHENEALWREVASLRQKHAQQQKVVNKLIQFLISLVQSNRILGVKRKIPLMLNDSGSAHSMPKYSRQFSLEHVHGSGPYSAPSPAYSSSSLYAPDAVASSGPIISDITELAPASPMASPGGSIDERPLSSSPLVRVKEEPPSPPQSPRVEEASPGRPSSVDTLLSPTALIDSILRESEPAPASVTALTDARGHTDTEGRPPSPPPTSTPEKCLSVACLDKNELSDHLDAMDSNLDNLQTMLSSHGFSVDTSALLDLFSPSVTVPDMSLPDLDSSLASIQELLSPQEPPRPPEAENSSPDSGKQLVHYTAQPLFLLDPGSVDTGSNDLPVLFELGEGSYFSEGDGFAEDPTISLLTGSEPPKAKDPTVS
Sequence of ELF1 (P32519 whole entry): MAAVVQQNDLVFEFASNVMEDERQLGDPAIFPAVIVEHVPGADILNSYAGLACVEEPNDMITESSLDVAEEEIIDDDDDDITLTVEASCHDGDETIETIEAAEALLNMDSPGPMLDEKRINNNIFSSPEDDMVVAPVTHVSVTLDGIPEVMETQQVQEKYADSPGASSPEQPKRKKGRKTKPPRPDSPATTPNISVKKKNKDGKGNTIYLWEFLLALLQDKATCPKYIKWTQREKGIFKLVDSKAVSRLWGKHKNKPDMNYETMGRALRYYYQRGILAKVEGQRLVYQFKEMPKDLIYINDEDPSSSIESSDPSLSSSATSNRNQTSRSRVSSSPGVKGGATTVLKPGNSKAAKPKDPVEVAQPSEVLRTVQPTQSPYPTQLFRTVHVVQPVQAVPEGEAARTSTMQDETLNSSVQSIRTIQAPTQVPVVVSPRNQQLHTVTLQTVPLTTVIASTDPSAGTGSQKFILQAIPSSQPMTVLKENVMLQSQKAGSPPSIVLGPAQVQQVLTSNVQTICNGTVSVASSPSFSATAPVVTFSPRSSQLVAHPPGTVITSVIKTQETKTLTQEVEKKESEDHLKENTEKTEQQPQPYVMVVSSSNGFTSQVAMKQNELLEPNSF

TCTTTC
binding signal (FLI1): 1.43 fold enrichment (6-mer frequency, TF over GST control) | binding signal (ELK1): 1.27 fold enrichment (6-mer frequency, TF over GST control) | binding signal (GABPA): 1.41 fold enrichment (6-mer frequency, TF over GST control) | binding signal (ERG): 1.3 fold enrichment (6-mer frequency, TF over GST control) | binding signal (ELF1): 1.37 fold enrichment (6-mer frequency, TF over GST control) | binding signal (EHF): 1.43 fold enrichment (6-mer frequency, TF over GST control) | binding signal (SPI1): 1.51 fold enrichment (6-mer frequency, TF over GST control) | binding signal (SPIB): 1.41 fold enrichment (6-mer frequency, TF over GST control) | binding signal (ELK3): 1.39 fold enrichment (6-mer frequency, TF over GST control) | binding signal (FEV): 1.39 fold enrichment (6-mer frequency, TF over GST control) | binding signal (ETV5): 1.36 fold enrichment (6-mer frequency, TF over GST control) | binding signal (HSF1): 1.82 fold enrichment (6-mer frequency, TF over GST control) | binding signal (SPIC): 1.31 fold enrichment (6-mer frequency, TF over GST control) | binding signal (ELF4): 1.32 fold enrichment (6-mer frequency, TF over GST control) | binding signal (ELK4): 1.46 fold enrichment (6-mer frequency, TF over GST control) | binding signal (ETV2): 1.42 fold enrichment (6-mer frequency, TF over GST control) | binding signal (ELF3): 1.19 fold enrichment (6-mer frequency, TF over GST control) | binding signal (CRX): 1.41 fold enrichment (6-mer frequency, TF over GST control) | binding signal (ETV1): 1.47 fold enrichment (6-mer frequency, TF over GST control)
